Hit rate of the full screen: of about 68,000 compounds, about 2,700 (4%) showed an effect of 50% or more. This excerpt belongs to a sample that is enriched for strong results.
Tested on: Plasmodium berghei
Test: Screen against P. berghei liver stage (PbLuc), transformed with Luciferase, at 2uM
Format: functional, HepG2
Details: tested at 2 uM

Row | SMILES | INHIBITION [%]
1 | CCn1cnnc1CNC(=O)N1CCC(O)CC1 | -0.05
2 | CCOC(=O)c1coc(N2CCN(Cc3ccc(C)cc3)C(=O)C2)n1 | 33.9
3 | CCc1cc(N(C)CCC(O)c2ccccc2)n2nccc2n1 (centres undefined) | 53.12
4 | CCCc1nc(CN2CCN(C(C)c3nc(C4CC4)no3)CC2)no1 (centres undefined) | 50.18
5 | Cc1cc(CN2C[C@@H]3CC[C@H]2CN(C2Cc4ccccc4C2)C3)on1 | 17.28
6 | Cc1nccc(C2CCCCN2Cc2cccc(F)c2)n1 (centres undefined) | 94.5
7 | N#CCCN1CC(O)CN(C(=O)c2cccc(C(F)(F)F)c2)CC1=O (centres undefined) | 24.52
8 | Cc1nc(CN(C)C2CCN(CCc3cnn(C)c3)C2)no1 (centres undefined) | 31.7
9 | CC(C)=CCS(=O)(=O)Cc1nc(C(C)C)no1 | 34.69
10 | O=C(Nc1cccnc1)C1=Cc2ccccc2OC1 | 3.62
11 | CNC(=O)[C@@H](c1ccccc1OC)N1CCC[C@H]1C(=O)NC(C)(C)C | -1.63
12 | Cc1nccn1-c1ccc(=O)n(CCNC(=O)c2ccncc2)n1 | -45.03
13 | COc1ccc(CNC(=O)N2CCC(Cc3cnn(C)c3)C2)cc1C (centres undefined) | 20.28
14 | Cc1ncc(C(=O)N2CCCC2(C)C(=O)N2CCOCC2)c(C)n1 (centres undefined) | -14.73
15 | COCC(=O)NC[C@H]1C[C@@H]2CCN1C[C@@H]2c1cc(-c2cccs2)nn1C | 27.65
16 | Cc1nc(NCc2ccccc2)cc(C(C)Cn2nc(C)c(C)c2C)n1 (centres undefined) | -30.88
17 | Cc1noc(C)c1CN1CC[C@H]2OCC[C@@]2(C(=O)NC2CCCC2)C1 | -6.61
18 | Cc1cc(C2CCCN2CCCc2nc3ccccc3o2)on1 (centres undefined) | -27.69
19 | CN1CC2(CCN(C(=O)c3[nH]cnc3-c3ccccc3)C2)OC1=O (centres undefined) | 14.96
20 | CCc1csc(C2CCCN(C(=O)c3ccc(OC)nn3)C2)n1 (centres undefined) | 11.18
21 | CC(=O)Nc1ccc(CN2CCOC2=O)cc1 | 55.66
22 | Cc1ccc2c(c1)C(=O)NCC1(CCN(C(=O)c3scnc3C)CC1)O2 | -2.31
23 | CCCC(=O)NCC(=O)NC(c1ccc(Cl)cc1)C(F)(F)F (centres undefined) | 28.25

Row | SMILES | INHIBITION [%]
24 | CC(C)c1ccc(OCC(=O)N(C)C)cc1 | -32.48
25 | O=S(=O)(NCC1CCN(c2cnccn2)CC1)c1ccc(F)c(Cl)c1 | 20.8
26 | COc1ccccc1C(O)CNCc1c(C(C)C)nn(C)c1N(C)C (centres undefined) | 63.95
27 | COCCC(=O)N1CCCC1c1nc(O)cc(C(C)C)n1 (centres undefined) | -1.69
28 | O=C(Cc1ccccc1Cl)NCCN1CCC(c2cccs2)CC1 | 28.43
29 | CN(C)C(=O)NC1COC2(CCN(Cc3ccc(Cl)c(F)c3)CC2)C1 (centres undefined) | -8.04
30 | Cc1ccc(CN2CCCC(c3cncc(C)n3)C2)cn1 (centres undefined) | -0.15
31 | Fc1ccc(OCCNC2CCN(Cc3ccccn3)CC2)c(F)c1 | -31.26
32 | NC(=O)c1cc(-n2cc(-c3cccc(C(=O)O)c3)cn2)cs1 | 29.13
33 | Cc1ccc(C)c(NC(=O)Cn2nc(C)c(C#N)c2N)c1 | -15.17
34 | O=C(Cc1ccc2c(c1)OCCO2)NCCc1nnc2n1CCC2 | -29.94
35 | Cc1cc(C(=O)N2CCCC2c2c(C)nn(C)c2C)no1 (centres undefined) | 43
36 | Nc1nc2c(c(NCc3nccs3)n1)CCN(CC1CCCC1)CC2 | -1.29
37 | CC(C(=O)Nc1ccnn1C(C)C)N1CCc2nn(C)c(=O)cc2C1 (centres undefined) | -15.38
38 | Cc1cnn(CC2CCCN2C(=O)c2cccc(-n3ccc(C)n3)c2)c1 (centres undefined) | 23.42
39 | CC(=O)N1CCC2(CC1)[C@@H]1CN(Cc3cccnc3)C[C@@H]1C(=O)N2C | 35.89
40 | COc1ccccc1C1(CNc2ncc(S(N)(=O)=O)s2)CC1 | 7.67
41 | COCCN1C(=O)CC[C@@H]2[C@H]1CCN2Cc1ccc(C)s1 | 10.17
42 | CN(c1ccccc1)S(=O)(=O)c1cc2c(c(C(=O)O)c1)OCCO2 | 53.19
43 | N#Cc1ccc(N2CCC3(CC2)CC(Oc2cccnc2)CO3)cc1 (centres undefined) | 38.49
44 | Cn1cc(C(=O)N2CCCC(C(=O)CCc3ccccc3)C2)cn1 (centres undefined) | 18.12
45 | CCCS(=O)(=O)N1CCCC1c1cccc(N(C)C)c1 (centres undefined) | -46.3
46 | Cc1cccc(COC[C@@]23CCC[C@@H]2CN(S(=O)(=O)N(C)C)C3)n1 | 31.96

Row | SMILES | INHIBITION [%]
47 | CN(C)C(=O)C1CN(Cc2ccccn2)CCN(S(C)(=O)=O)C1 (centres undefined) | 25.72
48 | CS(=O)(=O)NCCC(=O)NC1(c2ccc(F)cc2)CCCC1 | 5.17
49 | CC(=O)N1CCC(Oc2ccc(Cl)cn2)CC1 | 64.16
50 | Cc1nc(N2CCN(C(=O)c3ccsc3)CC2)c2cnn(C)c2n1 | 42.11
51 | CC(C)(C)c1noc(CCCC(=O)N2CCNC(=O)C2)n1 | -31.79
52 | CCn1cnnc1CNC(=O)N1CCC(CN2CCCCCC2)CC1 | 27.47
53 | CCn1nc(C)c2c1cnn2CCNS(=O)(=O)c1cccs1 | 61.77
54 | O=C(NCc1cc(N2CCOCC2)ncn1)c1cccc(CO)n1 | -15.77
55 | COCc1nccc(C2CCCN(Cc3ccc(SC)cc3)C2)n1 (centres undefined) | 35.63
56 | CN(C)C[C@@H]1C[C@@H]2CN(C(=O)Cc3cccs3)CC[C@@H]2N1C | 54.01
57 | CC(C)c1nc(C(=O)N2C[C@H](C(C)C)[C@@H](N)C2)cs1 | 58.69
58 | O=C(CN1CCc2cncnc2C1)NCCOc1cccc(Cl)c1 | 29.54
59 | CCN1CCCC12CCCN(c1ncccn1)C2 (centres undefined) | -23.31
60 | Cc1n[nH]c(C)c1NC(=O)C1CCCN(C(=O)NCC(C)C)C1 (centres undefined) | 52.95
61 | Cc1nc(NCCSc2nnc(C)s2)c2cccnc2n1 | 21
62 | NCC1CN(C(=O)c2cccc(-n3cccn3)c2)CCO1 (centres undefined) | 45.82
63 | CN1CCN2C(=O)N(C3CCCCC3)C[C@H]2C1 | -22.32
64 | c1ccc(CN2CCC3(CC2)CC(Nc2nccs2)CO3)nc1 (centres undefined) | -14.97
65 | COC(=O)C(C)(C)NC(=O)C1CC(=O)N(CC(F)(F)F)C1 (centres undefined) | 54.62
66 | O=C(CCCn1cncn1)N1CCC2(CCCN(CC3CC3)C2=O)C1 (centres undefined) | 23.19
67 | CNC(=O)CNC1CC2(CCN(c3ncccn3)CC2)c2ccccc21 (centres undefined) | 70.75
68 | Cc1cc(C)c2[nH]c(=O)c(CN3CCCC4(C3)CN(C)C(=O)O4)cc2c1 (centres undefined) | 15.08
69 | CN(C)Cc1cn(-c2ccccc2C(=O)NCCC2CCCN2C)cn1 (centres undefined) | 16.43
